Experiment [1] has as its target T1, Aspartate--tRNA(Asp/Asn) ligase (Mycobacterium tuberculosis (strain ATCC 25618 / H37Rv)) (UniProt P9WFW3). Also: in the data most compounds retested in dose-response had high values.
T1 sequence (whole entry): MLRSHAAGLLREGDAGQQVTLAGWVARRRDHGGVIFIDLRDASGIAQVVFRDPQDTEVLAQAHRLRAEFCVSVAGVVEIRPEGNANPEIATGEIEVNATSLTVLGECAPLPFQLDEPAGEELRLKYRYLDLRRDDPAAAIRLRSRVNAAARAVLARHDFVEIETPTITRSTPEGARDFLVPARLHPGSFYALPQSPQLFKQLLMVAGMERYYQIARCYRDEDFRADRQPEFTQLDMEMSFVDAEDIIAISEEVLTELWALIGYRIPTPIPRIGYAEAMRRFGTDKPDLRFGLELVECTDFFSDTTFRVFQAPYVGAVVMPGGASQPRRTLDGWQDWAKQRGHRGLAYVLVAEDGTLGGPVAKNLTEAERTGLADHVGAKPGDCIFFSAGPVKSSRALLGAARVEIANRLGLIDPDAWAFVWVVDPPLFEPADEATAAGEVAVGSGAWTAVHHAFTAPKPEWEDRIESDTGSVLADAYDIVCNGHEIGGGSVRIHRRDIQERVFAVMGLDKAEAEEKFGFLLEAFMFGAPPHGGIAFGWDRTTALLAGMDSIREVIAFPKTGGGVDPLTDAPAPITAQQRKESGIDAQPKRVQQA
Description: Assay for Asp RNA synthetase-1 from Mycobacterium tuberculosis. The settings on record: 30 µM. Further details: scale not given: direction of the effect not stated beside the values. It counts as functional.

The target of experiment [2] is Shiga toxin 2 (Escherichia coli O157:H7) (UniProt P09385+P09386). The experiment can be described thus: E. coli 0.157:H7 Shiga Toxin SOP - stx2 screening assay. The settings on record: 30 µM. On the set-up: scale not given: direction of the effect not stated beside the values. Type of experiment: functional.

Regarding `CC(C)(C)NC(=O)NC(=O)CNC(C)(C)c1ccc2c(c1)OCCO2`, the Percent Effect in experiment [1] is 0.459%; in experiment [2], 41.7%.

Consider `Cc1ccc(NC2CCN(C(=O)c3cnc(C)s3)CC2)nn1`, for which the Percent Effect in experiment [1] is -1.51%; in experiment [2] it was -19.5%.

For `CC[C@H](C)Nc1nccc(-c2cnc3sc(C)c(C)n3c2=O)n1`, the Percent Effect is 0.808% in experiment [1] and -27.1% in experiment [2].

Consider `Cc1nc(CN2CCCn3c(nc(Cn4ccnc4)cc3=O)C2)cs1`, for which the Percent Effect in experiment [1] is 0.435%; in experiment [2] it was -3.23%.

On to `Cn1ccnc1CN(CCCO)C1CCCc2ccccc21` (centres undefined), for which the Percent Effect in experiment [1] amounted to 3.32%; in experiment [2], 8.83%.

Consider `Cc1cnn(CCNCCCOc2ccccc2)c1`, for which the Percent Effect in experiment [1] is -1.12%; in experiment [2], -1.37%.

As to `CC(C)c1nc(C2CCCN2CC(=O)Nc2ccc(Cl)cn2)no1` (centres undefined), the Percent Effect in experiment [1] is -6.33%; in experiment [2], 9.53%.

For the compound `CC(C)NC(=O)N1CCN(S(=O)(=O)C2CC2)CC2(CC(=O)N(C)C2)C1` (centres undefined), the figures for the Percent Effect in experiment [1] and in experiment [2] were -1.56% and -20.5%, respectively.

For `CN(C)CC1CSCCCN1C(=O)c1ccc(=O)[nH]c1` (centres undefined), the Percent Effect in experiment [1] is 0.539%; in experiment [2] it was 3.65%.

As for `CN(Cc1cc(-c2ccccc2)no1)C1CCCN(c2cccnn2)C1` (centres undefined), the results for the Percent Effect in experiment [1] and in experiment [2] were -2.03% and -0.584%, respectively.

For `O=C(Cn1nc(-c2cccs2)ccc1=O)N1CCCCCC1`, the results for the Percent Effect in experiment [1] and in experiment [2] were 1.6% and -0.139%, respectively.

As for `Cc1ccc(CNC(=O)CN2C=Nc3ccccc3S2(=O)=O)s1`, the Percent Effect in experiment [1] is -0.759%; in experiment [2] it was 9.11%.

In the case of `CC(O)CN1CCN(C(=O)c2ccc(N(C)C)nc2)CC1` (centres undefined), the Percent Effect in experiment [1] is 1.24%; in experiment [2] it was -70%.

Consider `Cc1ccc(CN2CCc3c(C(=O)N(C)C)nn(C)c3C2)s1`, for which the Percent Effect in experiment [1] came out at 1.82%; in experiment [2], 3.56%.

`CCOc1ccc2[nH]c(=O)c(CN3CCC(O)CC3)cc2c1`: the Percent Effect in experiment [1] is -6.3%; in experiment [2], -8.86%.

On to `O=C(c1ccccn1)N1CCc2nc(-c3cnccn3)nc(O)c2C1`, for which the Percent Effect in experiment [1] is -1.53%; in experiment [2] it was -15.6%.

In the case of `CC(C)N(C)C(=O)C1=NOC2(CCN(C(=O)c3ccc(Cl)cc3)C2)C1` (centres undefined), the Percent Effect is 1.19% in experiment [1] and -2.21% in experiment [2].
